PubChem BioAssay AID504332 (National Center for Advancing Translational Sciences (NCATS), 2011)
Among all 350,000 compounds or so, about 31,000 (8.9%) were called active. Another 15% or so got no clear call; they are omitted. The full list was thinned out, with actives kept by preference. Unmarked numbers belong to inactive results. Calls follow the shape of the dose curve; as a rule, active = well fitted inhibition curve with a large enough effect; inconclusive = small, poorly fitted or top-dose-only effect; inactive = no such curve, though single readings can be large or run the other way.

Biological target: Histone-lysine N-methyltransferase EHMT2 (Homo sapiens) (UniProt Q96KQ7)
Sequence (Q96KQ7 913-1193 limits assumed): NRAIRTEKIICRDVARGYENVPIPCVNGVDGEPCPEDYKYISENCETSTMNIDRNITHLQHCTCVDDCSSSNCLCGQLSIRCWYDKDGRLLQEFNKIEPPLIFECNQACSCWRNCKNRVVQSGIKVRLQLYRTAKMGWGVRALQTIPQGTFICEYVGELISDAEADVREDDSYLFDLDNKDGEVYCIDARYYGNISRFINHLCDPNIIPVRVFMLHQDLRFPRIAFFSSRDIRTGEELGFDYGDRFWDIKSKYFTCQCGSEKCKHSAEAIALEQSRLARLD
Experiment: qHTS Assay for Inhibitors of Histone Lysine Methyltransferase G9a; also: nearly all actives have a fitted effect of over 75% in size
Conditions: G9a H3K9 monomethylation, AlphaScreen, 2 h; series mostly up to 59 µM; activity, negative = inhibition: at the top concentration
Text: Methylated lysines, on the N-terminal tails of histone proteins serve as epigenetic markers to recruit factors that can then modify local chromatin structure to lead to functional consequences. G9a and other members of the SUV39 family of the SET domain-containing superfamily of histone lysine methyltransferases (HMT) have been identified to specifically methylate Lys9 of histone H3 (H3K9). G9a catalyzes the mono- and di-methylation of H3K9 in mammalian euchromatic regions, where the resulting H3K9me2 is indicative of transcriptional repression. […] The inhibition of G9a will result in transcriptional activation and work synergistically with DNA methyltransferase and histone deacetylase inhibitors, to kill cancer cells. This qHTS assay for identification of G9a inhibitors is a chemiluminescence based AlphaScreen (PerkinElmer). Methylation of biotinylated-histone peptide is measured through specific antibody-based detection, in conjunction with streptavidin-coated donor and anti-IgG antibody-coated acceptor beads. The method is particularly well suited for detection of inhibitors acting by the desired histone peptide competitive mechanism and is applicable to testing other HMTs. Although AlphaScreen has significant advantages with its utility in a variety of epigenetic target assays, the primary screening data provided in this deposition should be used with caution due to the prevalence of screening artifacts. An AlphaScreen counterscreen is highly recommended to be run against any putative actives to eliminate non specific artifacts. Alternatively, one can use other AlphaScreen assays in PubChem to filter out promiscuous hits. Quinn et al. A chemiluminescence-based method for identification of histone lysine methyltransferase inhibitors. Mol Biosyst 6(5): 782-8. 2010. PMID: 20567762 [2] Baell,Holloway. New substructure filters for removal of pan assay interference compounds (PAINS) from screening libraries and for their exclusion in bioassays. J Med Chem. 53(7):2719-40. 2010. PMID: 20131845 NIH Molecular Libraries Probe Production Network [MLPCN] NIH Chemical Genomics Center [NCGC] Structural Genomics Consortium (SGC) NIH Grant: 5U54 MH084681-02
To each well of a 1,536w plate, 2ul of HMT enzyme (final 20nM) were added, using a nanoliter dispenser. The G9a- and GLP-inhibitor BIX-01294 (CID: 25150857) are used as an intraplate control, with a 16-point titration in duplicate. A Kalypsys pin-tool transferred 23nl of library compound solution in DMSO to each well. Following a 15 min incubation of enzyme with compounds at room temperature, 1ul mixture of b-H3K9 peptide substrate (final 500nM) and SAM cofactor (final 20uM) were added. Reactions were allowed to proceed at room temperature for 2 hours. Methylated b-H3K9 peptide product was detected with 0.5 ug/mL rabbit polyclonal anti-monomethyl histone H3K9 antibody (Abcam Inc., Cambridge, MA) and 20 ug/mL each streptavidin-coated donor and anti-rabbit IgG acceptor AlphaScreen beads. Antibody and beads were added in a 1ul dispense, for a final volume of 4ul, and plates were incubated, protected from the light, for 10 min at room temperature. Microplates were then read on an EnVision multilabel plate reader using the 1,536 plate HTS AlphaScreen aperture (excitation time 80 ms, measurement time 240 ms).
% is scaled to controls: 0 for no effect and ±100 for the full control effect; potency is read from the fitted curve at half-maximal effect.

SMILES | activity, negative = inhibition | Potency
O=C(N/N=C/c1cc(Cl)cc([N+](=O)[O-])c1O)C(O)(c1ccccc1)c1ccccc1 |  | 28.2 µM (active)
COc1ccc(-c2nc3c(c(SCC(=O)Nc4ccc(C(=O)O)cc4)n2)Cc2ccccc2O3)cc1 |  | 11.2 µM (active)
COc1ccc(C)cc1N(CC(=O)N1CCC(C)CC1)S(=O)(=O)c1ccc(C)cc1 | -37.9% | 
COCCNc1ncnc2c1c(-c1ccccc1)cn2-c1ccc(C)c(Cl)c1 | 2.41% | 
CN(Cc1ccccc1)C(=O)CSc1nc2ccccc2[nH]1 | 2.4% | 
O=C(CSc1nc2ccc([N+](=O)[O-])cc2[nH]1)c1ccc(Cl)cc1 |  | 5.01 µM (active)
O=C(c1cn(-c2ccccc2)nc1-c1cccnc1)N1CCN(S(=O)(=O)c2ccccc2F)CC1 | -2.44% [at 12.7 µM] | 
CCC1(C)NC(=O)N(CC(=O)N2CCN(c3cccc(Cl)c3)CC2)C1=O (stereo not drawn) | 17.9% [at 2.33 µM] | 
CC1=Nc2cc(C(=O)N3CCC(C)CC3)ccc2Sc2ccc(Cl)cc21 | -32.2% | 
COc1cccc(CNS(=O)(=O)c2ccc3c(c2)CC(C)N3C(C)=O)c1 (stereo not drawn) | 3.98% [at 102 µM] | 
Cc1ccc(Nc2ccc(C(N)=O)cc2[N+](=O)[O-])cc1 | 25% | 
CC(OC(=O)c1cc2ccccc2o1)C(=O)Nc1ccc(N2CCOCC2)cc1 (stereo not drawn) | -43.1% [at 12.7 µM] | 
COc1cc(NS(=O)(=O)c2ccc3c(c2)OCC(C(=O)N2CCCC2)O3)cc(OC)c1 (stereo not drawn) | 9.66% | 
COc1cc(NC(=O)c2nc3ccccc3nc2C)cc(OC)c1OC | -32.1% | 
C=CCn1c(CSc2nc3ccccc3s2)nnc1SCC(=O)NCc1ccco1 |  | 44.7 µM (active)
CCC(C)Sc1nc2c(c(=O)[nH]c(=O)n2C)n1CC(O)COc1cccc2ccccc12 (stereo not drawn) |  | 7.94 µM (active)
COc1ccc(-c2nn(CC(=O)NC3CCCC3)c3c2cnc2ccc(F)cc23)cc1 | 4.34% | 
CCOc1cc(C2c3c(-c4ccc(Br)cc4)n[nH]c3C(=O)N2c2ccc(Cl)cc2)ccc1O (stereo not drawn) | -2.85% | 
O=C(NCc1ccc(Cl)cc1)c1cc(=O)nc2sc(-c3ccccc3)nn12 | -1.48% [at 102 µM] | 
Cc1cc(C(C)(C)C)cc(C)c1N | -0.892% | 
O=c1cc(CN2CCN(S(=O)(=O)/C=C/c3ccccc3)CC2)c2ccc(O)cc2o1 | 9.01% | 
C[C@H](NC(=O)[C@@H]1Cc2ccccc2CN1C(=O)OC(C)(C)C)C(=O)NC1CCCC1 | 19.8% [at 102 µM] | 
O=C(O)/C=C/C(=O)NNc1ccc([N+](=O)[O-])cc1 |  | 7.94 µM (active)
CNCC(O)CN1CCN(c2ccccc2OC)CC1 (stereo not drawn) |  | 50.1 µM (active)

SMILES | activity, negative = inhibition | Potency
O=S(=O)(c1ccccc1)N1CN(Cc2ccc(F)cc2)c2nc3ccccc3nc21 | -47.7% [at 102 µM] | 
O=C(CCOc1ccccc1)N(Cc1cccnc1)c1nc2ccc(Cl)cc2s1 | -3.53% | 
Cc1cc(C(=O)Nc2nnc(C3CC3)s2)c(C)s1 | 11.4% [at 12.7 µM] | 
Cc1nonc1C(=O)N/N=C/c1ccc(O)cc1 | 15.7% | 
Cc1cccc(C(=O)NCC(=O)OCC(=O)N(C)CC(=O)Nc2ccccc2Cl)c1 | 8.39% | 
Cc1cc(Nc2ccc(C(=O)N3CCCCC3)cc2)c2cccc(C)c2n1 | -10.5% [at 102 µM] | 
Cc1c(-c2cccc(Cl)c2)nc2ccccc2c1C(=O)OCC(=O)N(C)C1CCS(=O)(=O)C1 (stereo not drawn) | 3.46% | 
COC(=O)[C@@H](NC(=O)Nc1cc(Cl)ccc1C)C(C)C | 35.1% [at 102 µM] | 
CC1CCC2(CC1)N=C(c1ccccc1)C(=O)N2CC(=O)Nc1ccc(F)c(Cl)c1 (stereo not drawn) | 7.11% | 
O=C(CCNC(=O)c1ccccc1)Nc1nc2ccccc2s1 | -6.33% [at 0.501 µM] | 
Cc1cccc(NS(=O)(=O)c2cccc(C(=O)NNC(=O)c3ccccc3O)c2)c1 | 56.9% [at 12.7 µM] | 
CN(C(=O)CSc1nnnn1-c1ccccc1)C1CCCCC1 | 3.58% [at 102 µM] | 
CC(C)(C)c1cc(C(=O)NCc2cccnc2)ccn1 | 17.8% [at 0.501 µM] | 
O=S(=O)(c1ccc(SCc2ccccc2)nc1)N1CCCCCC1 | -5.2% [at 12.7 µM] | 
O=C(Oc1ccc(C(=S)N2CCOCC2)cc1)c1ccc(F)cc1 |  | 35.5 µM (active)
CC(=O)N1CCOc2ccc(S(=O)(=O)N3CCC(C(=O)Nc4ccccc4F)CC3)cc21 | -2.87% [at 102 µM] | 
COc1ccc(S(=O)(=O)N(C)CC(=O)N2CCCC2)cc1 | -6.5% [at 102 µM] | 
COc1ccccc1OCCNC(=O)c1cc([N+](=O)[O-])cc([N+](=O)[O-])c1 | -33.4% [at 102 µM] | 
Cc1nnc(SCC(=O)NNC(=O)c2ccc(Cl)cc2)n1CC1CCCO1 (stereo not drawn) |  | 35.5 µM (active)
CNC(=O)NC(=O)CSc1nnc(-c2ccc(F)cc2)n1CC1CCCO1 (stereo not drawn) | -5.04% [at 102 µM] | 
Cc1ccc(-c2noc(CSc3nnc(-c4ccc(Cl)cc4)n3C)n2)cc1 | 1.74% | 
CC(C(=O)N1CCN(c2ccccc2F)CC1)c1ccc([N+](=O)[O-])cc1 (stereo not drawn) | 13.1% [at 0.501 µM] | 
Cc1ccc(Cn2ccc(NC(=O)c3cc(C(C)C)on3)n2)cc1 | -37.2% [at 102 µM] | 
O=C(O)c1ccc(NC(=O)c2ccc(COc3ccc(Cl)cc3)o2)cc1 | 2.31% [at 102 µM] | 
